# Results reported in PubChem BioAssay (Tox21).
# Results filed as inconclusive are left out. Where a call stands in place of a potency, no number is given. Unmarked numbers belong to inactive results. The source made the active and inactive calls. Calls follow the shape of the dose curve; as a rule, active = well fitted curve in the direction sought with a large enough effect in the repeat runs; inconclusive = weak or mixed curves; inactive = no such curve, though single readings can be large; an effect the other way counts as inactive or inconclusive.
# Tests used:
# [1] = target: Voltage-gated inwardly rectifying potassium channel KCNH2 (Homo sapiens) (UniProt Q12809); assay: Human Ether-a-go-go-Related Gene (hERG) channel small molecule antagonists: fluorescence cell-based qHTS assay (AID 1671200); also: potency is read from the fitted curve at half-maximal effect;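 as to activity change, negative = inhibition: hERG-expressing U2OS cells given a thallium stimulus after FluxOR II dye loading; series mostly up to about 77 µM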
# Summary of the method: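 U2OS cells expressing the channel were plated at 1000 cells/well, incubated overnight at 37 C, then loaded with FluxOR II thallium-sensitive dye for 1 h at room temperature in the dark, with a further 10 min at room temperature before stimulation.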
# [2] = target: Cytochrome P450 2C9 (Homo sapiens) (UniProt P11712); assay: Cytochrome P450 Family 2 Subfamily C Member 9 (CYP2C9) small molecule antagonists: luciferase reporter qHTS assay (AID 1671198); also: series mostly up to about 120 µM
# Summary of the method: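 CYP2C9 activity was measured with a P450-Glo proluciferin substrate. Enzyme–substrate mix was held with compound for 10 min at room temperature, then NADPH regeneration solution was added for 1 h at 37C. Luciferin product was read as luminescence.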
# [3] = target: Cytochrome P450 3A4 (Homo sapiens) (UniProt P08684); assay: Cytochrome P450 Family 3 Subfamily A Member 4 (CYP3A4) small molecule antagonists: luciferase reporter qHTS assay (AID 1671201); also: potency is read from the fitted curve at half-maximal effect; as to activity change, negative = inhibition: series mostly up to about 120 µM
# Summary of the method: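 P450-Glo CYP3A4 system with proluciferin substrate; compounds preincubated 10 min RT with enzyme-substrate mix, then NADPH regeneration added for 1 h RT. Detection reagent 20 min, luminescence read as relative luminescence units.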
# [4] = target: Cytochrome P450 1A2 (Homo sapiens) (UniProt P05177); assay: Cytochrome P450 Family 1 Subfamily A Member 2 (CYP1A2) small molecule antagonists: luciferase reporter qHTS assay (AID 1671199); also: potency is read from the fitted curve at half-maximal effect; as to activity change, negative = inhibition: series mostly up to about 120 µM
# Summary of the method: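 Quantitative high-throughput format using the P450-Glo CYP1A2 system. Reaction initiated by NADPH regeneration solution, 1 h at room temperature, then stopped with detection reagent; luminescence measured 20 min later.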
# Also: nearly all actives have a fitted effect of over 50% in size.
# Cytochrome P450 3A4 (Homo sapiens), sequence (P08684 whole entry, looked up): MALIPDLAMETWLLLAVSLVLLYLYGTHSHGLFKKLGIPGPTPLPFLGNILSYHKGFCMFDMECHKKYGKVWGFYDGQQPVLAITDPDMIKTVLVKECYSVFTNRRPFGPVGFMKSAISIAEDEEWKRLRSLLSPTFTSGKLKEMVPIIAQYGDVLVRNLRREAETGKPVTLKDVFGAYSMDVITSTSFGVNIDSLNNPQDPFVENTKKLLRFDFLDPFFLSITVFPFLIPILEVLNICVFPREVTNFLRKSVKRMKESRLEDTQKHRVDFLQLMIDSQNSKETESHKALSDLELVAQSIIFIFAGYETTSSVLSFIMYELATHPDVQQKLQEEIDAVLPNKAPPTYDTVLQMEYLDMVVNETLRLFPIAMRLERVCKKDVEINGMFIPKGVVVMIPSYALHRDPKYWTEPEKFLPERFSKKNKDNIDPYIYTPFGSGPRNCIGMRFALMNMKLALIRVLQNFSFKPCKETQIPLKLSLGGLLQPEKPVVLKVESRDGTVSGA
# Cytochrome P450 2C9 (Homo sapiens), sequence (P11712 whole entry, looked up): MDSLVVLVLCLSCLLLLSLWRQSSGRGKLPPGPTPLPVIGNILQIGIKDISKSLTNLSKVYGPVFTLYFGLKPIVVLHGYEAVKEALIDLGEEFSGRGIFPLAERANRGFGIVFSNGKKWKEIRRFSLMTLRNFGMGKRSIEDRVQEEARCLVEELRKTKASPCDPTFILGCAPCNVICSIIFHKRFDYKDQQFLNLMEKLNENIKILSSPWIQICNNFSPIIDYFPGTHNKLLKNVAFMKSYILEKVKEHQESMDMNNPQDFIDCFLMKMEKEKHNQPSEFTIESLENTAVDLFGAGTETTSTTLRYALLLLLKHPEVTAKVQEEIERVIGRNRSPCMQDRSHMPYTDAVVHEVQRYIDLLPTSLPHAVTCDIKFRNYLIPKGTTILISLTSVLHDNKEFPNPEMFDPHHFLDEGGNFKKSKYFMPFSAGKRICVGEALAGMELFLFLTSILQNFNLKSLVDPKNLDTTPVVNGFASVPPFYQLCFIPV
# Voltage-gated inwardly rectifying potassium channel KCNH2 (Homo sapiens), sequence (Q12809 whole entry, looked up): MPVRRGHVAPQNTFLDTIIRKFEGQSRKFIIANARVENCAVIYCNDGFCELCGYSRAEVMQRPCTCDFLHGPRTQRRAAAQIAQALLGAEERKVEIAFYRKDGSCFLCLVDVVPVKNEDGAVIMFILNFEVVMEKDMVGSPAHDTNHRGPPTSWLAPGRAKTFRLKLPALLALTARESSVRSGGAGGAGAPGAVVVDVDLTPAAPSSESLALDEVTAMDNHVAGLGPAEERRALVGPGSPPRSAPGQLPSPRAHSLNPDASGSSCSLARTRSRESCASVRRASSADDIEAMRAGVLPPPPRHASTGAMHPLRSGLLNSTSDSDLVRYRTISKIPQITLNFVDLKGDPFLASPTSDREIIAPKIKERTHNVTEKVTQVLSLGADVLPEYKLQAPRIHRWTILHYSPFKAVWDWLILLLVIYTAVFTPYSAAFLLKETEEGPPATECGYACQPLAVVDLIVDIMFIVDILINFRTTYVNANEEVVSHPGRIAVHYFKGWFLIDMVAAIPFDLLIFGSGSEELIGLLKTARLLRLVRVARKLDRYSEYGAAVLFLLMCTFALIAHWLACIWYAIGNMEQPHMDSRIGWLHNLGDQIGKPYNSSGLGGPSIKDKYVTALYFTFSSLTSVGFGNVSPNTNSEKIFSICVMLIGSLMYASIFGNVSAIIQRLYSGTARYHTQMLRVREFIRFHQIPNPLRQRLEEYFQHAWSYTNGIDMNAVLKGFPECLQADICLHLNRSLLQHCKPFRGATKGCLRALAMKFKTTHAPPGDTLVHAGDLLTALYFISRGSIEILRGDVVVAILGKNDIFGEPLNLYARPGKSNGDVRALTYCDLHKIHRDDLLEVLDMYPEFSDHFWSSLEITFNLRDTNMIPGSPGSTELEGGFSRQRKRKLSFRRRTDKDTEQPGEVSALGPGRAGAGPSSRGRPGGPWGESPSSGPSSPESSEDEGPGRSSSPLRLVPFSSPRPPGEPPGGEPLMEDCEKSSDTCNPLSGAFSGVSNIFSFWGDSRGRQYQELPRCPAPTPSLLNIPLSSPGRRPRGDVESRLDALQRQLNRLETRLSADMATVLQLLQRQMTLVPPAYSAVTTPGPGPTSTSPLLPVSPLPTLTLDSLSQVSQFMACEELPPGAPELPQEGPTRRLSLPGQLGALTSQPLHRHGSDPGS
# Cytochrome P450 1A2 (Homo sapiens), sequence (P05177 whole entry, looked up): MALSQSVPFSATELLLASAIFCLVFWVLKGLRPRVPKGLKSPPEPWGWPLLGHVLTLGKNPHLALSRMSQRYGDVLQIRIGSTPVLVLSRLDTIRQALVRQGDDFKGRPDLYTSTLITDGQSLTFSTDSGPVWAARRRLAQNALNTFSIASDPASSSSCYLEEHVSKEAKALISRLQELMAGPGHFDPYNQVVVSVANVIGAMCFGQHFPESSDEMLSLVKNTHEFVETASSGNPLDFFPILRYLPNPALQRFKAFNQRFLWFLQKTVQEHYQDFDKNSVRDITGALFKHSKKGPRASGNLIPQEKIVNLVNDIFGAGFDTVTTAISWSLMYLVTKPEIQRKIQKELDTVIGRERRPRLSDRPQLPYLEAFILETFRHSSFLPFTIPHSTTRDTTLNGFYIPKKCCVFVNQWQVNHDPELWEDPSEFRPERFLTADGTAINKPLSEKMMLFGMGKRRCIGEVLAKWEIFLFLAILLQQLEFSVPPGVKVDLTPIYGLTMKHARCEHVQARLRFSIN
SMILES,Potency [1],Potency [2],Potency [3],Potency [4],"activity change, negative = inhibition [1]"
COC(=O)[C@H]1[C@H]2C[C@@H]3c4[nH]c5cc(OC)ccc5c4CCN3C[C@H]2C[C@@H](OC(=O)COc2ccc(OC)cc2)[C@@H]1OC,0.601 µM (active),–,–,–,–
C=C(C)C(=O)NCCC[N+](C)(C)C,inactive,inactive,inactive,–,–
CCC(C)(C)C1CCC(OC)CC1 (stereo not given),inactive,–,inactive,inactive,–
O=C1C(CCS(=O)c2ccccc2)C(=O)N(c2ccccc2)N1c1ccccc1 (stereo not given),inactive,–,–,inactive,–
Cn1cnc2c(=O)[nH]c(N)nc21,inactive,inactive,inactive,28.3 µM (active),–
NS(=O)(=O)c1cc2c(cc1C(F)(F)F)NC(Cc1ccccc1)NS2(=O)=O (stereo not given),–,–,–,inactive,–
Nc1cc(C(Cl)=C(Cl)Cl)c(S(N)(=O)=O)cc1S(N)(=O)=O,inactive,–,–,inactive,–
O=C(O)c1cccc(C(=O)O)n1,inactive,–,inactive,inactive,–
CCc1cc(S(=O)(=O)O)c2cc(C(C)C)cccc1-2,inactive,–,inactive,inactive,–
NS(=O)(=O)c1cc(C2(O)NC(=O)c3ccccc32)ccc1Cl (stereo not given),inactive,inactive,–,–,–
Nc1nc(F)nc2c1ncn2[C@@H]1O[C@H](CO)[C@@H](O)[C@@H]1O,inactive,inactive,inactive,inactive,–
CCn1c(=O)c2c(nc(/C=C/c3ccc(OC)c(OC)c3)n2C)n(CC)c1=O,inactive,–,–,inactive,–
CCCCC1CCCCC(=O)O1 (stereo not given),inactive,inactive,inactive,–,–
COCCOC(=O)CC#N,inactive,inactive,inactive,inactive,–
CC(C)(C)CC(C)(C)N,inactive,inactive,inactive,30.8 µM (active),–
CC(CCO)CCCC(C)(C)O (stereo not given),inactive,inactive,inactive,–,–

SMILES,Potency [1],Potency [2],Potency [3],Potency [4],"activity change, negative = inhibition [1]"
CN(C)C(=O)C(CCN1CCC(O)(c2ccc(Cl)cc2)CC1)(c1ccccc1)c1ccccc1,–,–,inactive,inactive,–
c1ccc2cnncc2c1,inactive,inactive,inactive,14.2 µM (active),–
O=Cc1ccccc1[N+](=O)[O-],inactive,–,inactive,31.7 µM (active),–
CCN1CCCC(OC(=O)C(c2ccccc2)c2ccccc2)C1 (stereo not given),3.38 µM (active),inactive,–,inactive,–
N[C@@H](CS)C(=O)O,inactive,–,inactive,inactive,–
COC(=O)CCCCCCCCC(=O)OC,inactive,–,inactive,40.1 µM (active),–
C[C@H](O)C(=O)Nc1c(I)c(C(=O)NC(CO)CO)c(I)c(C(=O)NC(CO)CO)c1I,inactive,inactive,inactive,inactive,–
CC(=O)O[C@H](CC(=O)[O-])C[N+](C)(C)C,inactive,–,–,–,–
CC(C)(C)OC(=O)N1C[C@@H](F)C[C@H]1C(=O)O,inactive,–,36.8 µM (active),–,–
CN(C)CCn1nnnc1SCC1=C(C(=O)O)N2C(=O)[C@@H](NC(=O)Cc3csc(N)n3)[C@H]2SC1,inactive,inactive,inactive,inactive,–
Cn1ccc2cc3c(cc21)CCN3C(=O)Nc1cccnc1,–,–,–,0.0791 µM (active),2.6% [at 15.8 µM]
Nc1[nH]c(=O)ncc1F,inactive,inactive,inactive,inactive,–
CO,inactive,–,–,–,–
COC[C@H](c1ccc(C(F)(F)F)cc1)N1CCN(C2(C)CCN(C(=O)c3c(C)ncnc3C)CC2)C[C@H]1C,–,–,–,inactive,–
CN(C)C(=O)Nc1ccccc1,inactive,inactive,inactive,–,–
CCCOCC(C)OCC(C)O (stereo not given),inactive,–,–,–,–
